# Records with an inconclusive call do not appear. A number with no mark means an inactive call. Active and inactive are the calls of the source. Calls come from the whole dose curve.
# Target: D(2) dopamine receptor (Homo sapiens) (UniProt P14416)
# Assay: Dopamine D2 receptor (DRD2) small molecule agonists, cell-based qHTS assay (AID 1963594); note: nearly all actives have a fitted effect of over 35% in size
# Details: HEK293-DRD2 cAMP HTRF, agonist mode, 30 min; series mostly up to 92.4 µM; activation: at the top concentration
# Text: National Center for Advancing Translational Sciences [NCATS]
# Division of Preclinical Innovation [DPI]
# U.S. Environmental Protection Agency [EPA]
# National Institutes of Environmental Health Sciences [NIEHS]
# National Toxicology Program [NTP]
# U.S. Food and Drug Administration [FDA]
# DRD2 is the D2 subtype of the dopamine receptor, which is coupled to Gi subtype of G protein-coupled receptor. This G protein-coupled receptor inhibits adenylyl cyclase activity. The DRD2-HEK293 cell line stably expressing D2 dopamine receptor can be used for screening agonists and antagonists of interactions between D2 and its ligands. The Hek293-DRD2 cAMP assay is based on HTRF technology. It measures changes of cAMP accumulation in response to Gi coupled GPCR activation or inhibition.
# Tox21 Assay Protocol Summary:
# DRD2-Hek293 cells were dispensed at 600 cells/3uL/well in 1536-well white plates using a Multidrop Dispenser. After the assay plates were incubated at a 37 C/5% CO2 incubator for 24 h, 1 uL of Ro20-1724 at final concentration of 0.1 mM was transferred to the assay plate by a Flying Reagent Dispenser. Following Ro20-1724 addition, 23 nL of compound dissolved in DMSO, positive controls or DMSO only was added to the assay plates via Wako pintool station. The assay plates were incubated at room temperature for 10 min. Next, 1 uL of NKH477 at 200nM was added into the plates. After the assay plates were incubated at room temperature for an additional 30 min, 2.5 ul/well of cAMP-d2 and 2.5 ul/well of anti-cAMP-cryptate were added respectively into the assay plates using a Flying Reagent Dispenser. The plates were incubated at room temperature for 1 h. The fluorescence intensity in the plates was measured at 340 nm excitation and 665 & 620 nm emission by an Envision plate reader.
# % is set by controls: 0 for no effect and ±100 for the full control effect.
# Sequence of D(2) dopamine receptor (Homo sapiens) (P14416 whole entry, looked up): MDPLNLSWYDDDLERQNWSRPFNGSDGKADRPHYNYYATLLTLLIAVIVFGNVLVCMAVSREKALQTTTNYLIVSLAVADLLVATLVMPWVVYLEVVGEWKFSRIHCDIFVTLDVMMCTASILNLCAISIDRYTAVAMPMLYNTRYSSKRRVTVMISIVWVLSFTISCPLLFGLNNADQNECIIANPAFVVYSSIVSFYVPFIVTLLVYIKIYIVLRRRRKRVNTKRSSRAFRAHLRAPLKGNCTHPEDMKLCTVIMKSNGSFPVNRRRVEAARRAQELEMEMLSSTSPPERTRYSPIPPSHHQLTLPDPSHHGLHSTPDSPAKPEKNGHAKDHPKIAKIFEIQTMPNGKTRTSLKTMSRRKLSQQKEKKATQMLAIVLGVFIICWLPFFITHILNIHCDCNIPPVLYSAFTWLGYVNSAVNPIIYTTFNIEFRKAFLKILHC
Compound,activation,Potency
CC1CCC(CO)CC1 (stereo not given),1.94%,
C=C(C)C(=O)OCCCCCCCCCC,-4.45%,
Cc1nc([N+](=O)[O-])cn1-c1ccc([N+](=O)[O-])cc1,-1.66% [at 42.5 µM],
CC(C)C(C)C,-0.638%,
NC(=O)C1(N2CCCCC2)CCN(CCCN2c3ccccc3CCc3ccc(Cl)cc32)CC1,-20.4% [at 42.5 µM],
CCc1ccc(C)cc1,-2.06%,
C=COCCOCCOC=C,3.18%,
CCOC(=O)CC(=O)C(=O)OCC,0.0574%,
O=[N+]([O-])c1cccc(C(F)(F)F)c1,-6.19%,
CC[C@H]1CC[C@H](NCc2cc3c(cc2OC)[C@H]2C[C@H]2C(=O)N3C)[C@H](c2ccccc2)N1,-7.45%,
COc1cccc2sc(N)nc12,1.55%,
CC(C)CCOCc1ccccc1,-2.67%,
CC1(CO)CN(c2ccccc2)NC1=O (stereo not given),5.84%,
Cc1ccc(-c2ncc(Cl)cc2-c2ccc(S(C)(=O)=O)cc2)cn1,1.4% [at 42.5 µM],
COc1ccc(C(=O)/C(Br)=C\C(=O)O)cc1,-9.97%,
CC(=O)CCC1=C(C)CCCC1(C)C,-8.51%,
C=CC(C)(C)CC(=O)OC,4.12%,
c1ccc2sc(SN(C3CCCCC3)C3CCCCC3)nc2c1,-0.379%,
NCCc1ccn[nH]1,7.19% [at 42.5 µM],
CCCCCCCCC(=O)OCC(C)OC(=O)CCCCCCCC (stereo not given),0.811%,

Compound,activation,Potency
CC(=O)S[C@@H]1CC2=CC(=O)CC[C@]2(C)[C@H]2CC[C@@]3(C)[C@@H](CC[C@@]34CCC(=O)O4)[C@H]12,-8.18%,
C=Cc1ccc(O)c(OC)c1,-3.21%,
BrCc1cccc(Oc2ccccc2)c1,0.874%,
C/C=C/C(=O)C1=C(C)CCCC1(C)C,10.6%,
Brc1c(NC2=NCCN2)ccc2nccnc12,-3.35% [at 42.5 µM],
NC(=O)CCCCC1CCSS1 (stereo not given),-13.3% [at 42.5 µM],
COc1ccc2c(c1)c(CC(=O)OC/C=C(\C)CC/C=C(\C)CCC=C(C)C)c(C)n2C(=O)c1ccc(Cl)cc1,2.54% [at 42.5 µM],
CC(C)n1c(/C=C/[C@@H](O)C[C@@H](O)CC(=O)O)c(-c2ccc(F)cc2)c2ccccc21,,inactive
O=C1CCCc2c1cc1ccc3cccc4ccc2c1c34,1.12%,
CCCCCCCCCCCCCOS(=O)(=O)O,0.476%,
CC(C)n1nc(-c2cc3cc(O)ccc3[nH]2)c2c(N)ncnc21,3.35% [at 42.5 µM],
CCCCN(CCCC)CC(O)c1cc(Cl)cc2c1-c1ccc(Cl)cc1/C2=C/c1ccc(Cl)cc1 (stereo not given),-6.89% [at 42.5 µM],
O=S(=O)(c1ccc(OCc2ccccc2)cc1)c1ccccc1O,-3.59%,
CC[C@@H]([C@H](C)O)n1ncn(-c2ccc(N3CCN(c4ccc(OC[C@@H]5CO[C@@](Cn6cncn6)(c6ccc(F)cc6F)C5)cc4)CC3)cc2)c1=O,-12.7% [at 42.5 µM],
CC1=CC(=O)/C(=C(/C)O)C(=O)O1,19.1%,
CO/N=C(/C(=O)N[C@@H]1C(=O)N2C(C(=O)OCOC(=O)C(C)(C)C)=C(C)CS[C@H]12)c1csc(N)n1,-16.6% [at 42.5 µM],
COC(=O)C1=C(C)NC(C)=C(C(=O)OCCCN2CCC(c3ccccc3)(c3ccccc3)CC2)C1c1cccc([N+](=O)[O-])c1 (stereo not given),0.702% [at 42.5 µM],
C=CC(=O)OCC(C)OCC(C)OCC(C)OC(=O)C=C (stereo not given),-2.74%,
O=C(c1ccccc1)c1ccc(O)cc1O,,inactive
CCCCCCC#CC(=O)OC,0.0599%,

# Source: PubChem BioAssay (Tox21)
